Measurements as given in PubChem BioAssay (EPA / NIEHS).
Records with an inconclusive call do not appear. Active and inactive are the calls of the source. The calls were made as follows: active = hit-call score of the fitted dose curve at least 0.9, where 1 is the maximum; inconclusive = response in the unintended direction; inactive = score below 0.9.

How the values were obtained:
[1] = target: guinea pig Leukotriene D4 Receptor (LTD4), CYSLTR1 (gene 100135514) (UniProt Q2NNR5); test: NVS_GPCR_gLTD4: NovaScreen (NVS) G Protein-Coupled Receptor Assay for guinea pig Leukotriene D4 Receptor (LTD4) (AID 2283248)
guinea pig Leukotriene D4 Receptor (LTD4), CYSLTR1 (gene 100135514), sequence (Q2NNR5 whole entry, looked up): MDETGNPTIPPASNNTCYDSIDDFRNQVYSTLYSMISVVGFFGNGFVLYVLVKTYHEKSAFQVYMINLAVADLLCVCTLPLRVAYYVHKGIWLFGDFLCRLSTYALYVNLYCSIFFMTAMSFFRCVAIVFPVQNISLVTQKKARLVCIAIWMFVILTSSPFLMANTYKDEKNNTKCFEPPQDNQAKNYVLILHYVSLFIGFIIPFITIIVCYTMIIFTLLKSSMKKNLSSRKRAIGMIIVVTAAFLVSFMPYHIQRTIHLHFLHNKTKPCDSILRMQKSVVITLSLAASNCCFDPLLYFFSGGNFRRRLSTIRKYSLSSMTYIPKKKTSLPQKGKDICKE
Outline: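 Guinea pig lung membrane preparation; bound radioligand measured by filter scintillation after 1 h, loss of signal versus DMSO marking displacement. Compounds tested at 25 uM in duplicate, hits retested to max 50 uM.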

[2] = target: human Adenosine A1 Receptor (AdoRA1), ADORA1 (gene 134) (UniProt P30542); test: NVS_GPCR_hAdoRA1: NovaScreen (NVS) G Protein-Coupled Receptor Assay for human Adenosine A1 Receptor (AdoRA1) (AID 2283254)
human Adenosine A1 Receptor (AdoRA1), ADORA1 (gene 134), sequence (P30542 whole entry, looked up): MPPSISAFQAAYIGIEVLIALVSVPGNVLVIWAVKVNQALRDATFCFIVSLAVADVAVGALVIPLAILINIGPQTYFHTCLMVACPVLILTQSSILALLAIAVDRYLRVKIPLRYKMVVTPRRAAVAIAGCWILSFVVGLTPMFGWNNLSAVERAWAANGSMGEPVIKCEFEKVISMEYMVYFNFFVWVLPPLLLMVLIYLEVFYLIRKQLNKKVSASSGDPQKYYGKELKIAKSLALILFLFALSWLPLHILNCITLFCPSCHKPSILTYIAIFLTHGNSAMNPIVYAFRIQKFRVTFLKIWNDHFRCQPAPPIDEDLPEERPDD
Outline: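 Each chemical is first tested twice at 25 uM, actives later in dilution series, against a radioligand bound to human cortex membranes; after 1 h, filter-retained counts are compared with DMSO controls, lower signal indicating displacement.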

[3] = target: rat Neonicotinoid receptor (NNR), Chrna7 (gene 25302) (UniProt Q05941); test: NVS_LGIC_rNNR_BungSens: NovaScreen (NVS) Ligand-Gated Ion Channel Assay for rat Neonicotinoid receptor (NNR) (AID 2283315)
rat Neonicotinoid receptor (NNR), Chrna7 (gene 25302), sequence (Q05941 whole entry, looked up): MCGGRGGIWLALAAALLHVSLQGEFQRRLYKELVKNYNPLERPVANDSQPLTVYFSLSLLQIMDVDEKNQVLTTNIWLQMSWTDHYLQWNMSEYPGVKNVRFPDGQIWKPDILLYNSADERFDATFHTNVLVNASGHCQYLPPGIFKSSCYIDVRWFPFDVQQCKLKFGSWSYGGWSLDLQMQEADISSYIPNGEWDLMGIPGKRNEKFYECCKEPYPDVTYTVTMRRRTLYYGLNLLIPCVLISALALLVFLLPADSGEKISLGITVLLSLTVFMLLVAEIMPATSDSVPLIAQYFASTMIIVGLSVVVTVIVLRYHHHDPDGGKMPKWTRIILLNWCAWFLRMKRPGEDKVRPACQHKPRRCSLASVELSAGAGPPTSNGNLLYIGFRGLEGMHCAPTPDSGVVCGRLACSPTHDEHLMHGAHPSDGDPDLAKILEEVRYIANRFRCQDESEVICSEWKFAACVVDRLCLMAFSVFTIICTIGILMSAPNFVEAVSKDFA
Outline: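 Rat cortical membrane preparation incubated 2.5 h with tritiated or iodinated radioligand and test chemical. Bound radioactivity was filtered and counted by scintillation, and displacement was analysed against DMSO.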

## O=C1c2ccccc2C(=O)c2c(O)ccc(O)c21
[1]
  outcome: inactive

## COC(=O)c1ccc([N+](=O)[O-])cc1
[1]
  outcome: inactive

## C=C(C)C(=O)OCC(CC)(COC(=O)C(=C)C)COC(=O)C(=C)C
[2]
  AC50: 24.6 µM (active)

## C=CC(C)C#N (centres undefined)
[3]
  outcome: inactive
